# Results taken from the supplement of paper PMC8728848.
# The sample as a whole holds a higher share of the strongest signals than the screen did.
# B1: CPA (Cicer arietinum) (protein)
# chain: MAFSYLNLVLVTLTTLFFLQTTKVKSQKSVSFHITNFTISRPSITLQGTAEFLPNVLLLNDIEHPVFVVGRALYSKPITLWNNKTGKVASFVTSFTFDVQDLKKTVPGHGLVFFLAPSGSEIPFSSDGGNLGVVDGKNAFNRFVGVEFDNFVNSWDPKYSHVGINVNSLISTKTVKWNRVSGELVKVSIVYDSVSTTLTVIVTYKNGQISILSQLVDLKAVLPDTVNIGFSASTTLVSPRQLHNIHSWSFTSTFET
# Legend:
# Assay in all cases: glycan array binding signal (z-score within array); higher = stronger binding
# Settings in all cases: glycan notation: IUPAC condensed, linker removed
# Gal(b1-4)GlcNAc6P = target: Gal(b1-4)GlcNAc6P
# Procedure, shortened: (§1)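 Negative Z-scores can be read as non-binding. The Z-score is calculated within each array and then averaged across arrays of one protein sequence at different concentrations or buffers and across linkers. Arrays, 3228 in all, were curated from the Consortium for Functional Glycomics database and kept only where the protein sequence was available.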
# Gal3S(b1-3)GalNAc = target: Gal3S(b1-3)GalNAc
# Procedure, shortened: as §1
# Gal6S(b1-4)Glc = target: Gal6S(b1-4)Glc
# Procedure, shortened: as §1
# [1] = target: GalNAc(b1-4)GlcNAc(b1-2)Man
# Procedure, shortened: as §1
# Glc(b1-6)Glc = target: Glc(b1-6)Glc
# Procedure, shortened: as §1
# [2] = target: GlcNAc(a1-4)Gal(b1-4)GlcNAc
# Procedure, shortened: as §1
# GlcNAc(b1-3)Man = target: GlcNAc(b1-3)Man
# Procedure, shortened: as §1
# Kdn(a2-3)Gal(b1-4)Glc = target: Kdn(a2-3)Gal(b1-4)Glc
# Procedure, shortened: as §1
# Kdn(a2-3)Gal(b1-4)GlcNAc = target: Kdn(a2-3)Gal(b1-4)GlcNAc
# Procedure, shortened: as §1
# [3] = target: Man(a1-2)Man(a1-3)[Man(a1-2)Man(a1-6)]Man
# Procedure, shortened: as §1
# Man(a1-3)[Man(a1-6)]Man = target: Man(a1-3)[Man(a1-6)]Man
# Procedure, shortened: as §1
# [4] = target: Man(a1-3)[Man(a1-6)]Man(a1-6)[Man(a1-2)Man(a1-3)]Man(b1-4)GlcNAc(b1-4)GlcNAc
# Procedure, shortened: as §1
# MurNAc(b1-4)GlcNAc = target: MurNAc(b1-4)GlcNAc
# Procedure, shortened: as §1
# Neu5Ac(a2-3)Gal = target: Neu5Ac(a2-3)Gal
# Procedure, shortened: as §1
# [5] = target: Neu5Ac(a2-3)Gal(b1-3)GalNAc(b1-3)Gal(a1-4)Gal(b1-4)Glc
# Procedure, shortened: as §1
# [6] = target: Neu5Ac(a2-3)Gal(b1-3)GlcNAc(b1-2)Man(a1-3)[GlcNAc(b1-4)][Neu5Ac(a2-3)Gal(b1-3)GlcNAc(b1-2)Man(a1-6)]Man(b1-4)GlcNAc(b1-4)GlcNAc
# Procedure, shortened: as §1
# [7] = target: Neu5Ac(a2-3)Gal(b1-4)GlcNAc(b1-3)Gal
# Procedure, shortened: as §1
# [8] = target: Neu5Ac(a2-3)Gal(b1-4)GlcNAc(b1-3)Gal(b1-4)GlcNAc(b1-3)Gal(b1-4)GlcNAc(b1-2)Man(a1-3)[Neu5Ac(a2-3)Gal(b1-4)GlcNAc(b1-3)Gal(b1-4)GlcNAc(b1-3)Gal(b1-4)GlcNAc(b1-2)Man(a1-6)]GalNAc
# Procedure, shortened: as §1
# [9] = target: Neu5Ac(a2-3)Gal(b1-4)[Fuc(a1-3)]GlcNAc(b1-3)GalNAc
# Procedure, shortened: as §1
# [10] = target: Neu5Ac(a2-3)[GalNAc(b1-4)]Gal(b1-4)Glc
# Procedure, shortened: as §1
# [11] = target: Neu5Ac(a2-6)Gal(b1-4)GlcNAc(b1-2)Man(a1-3)[Neu5Ac(a2-6)Gal(b1-4)GlcNAc(b1-2)Man(a1-6)]Man(b1-4)GlcNAc(b1-4)GlcNAc
# Procedure, shortened: as §1
# [12] = target: Neu5Ac(a2-6)Gal(b1-4)GlcNAc(b1-3)Gal(b1-4)GlcNAc(b1-3)[Neu5Ac(a2-6)Gal(b1-4)GlcNAc(b1-3)Gal(b1-4)GlcNAc(b1-6)]GalNAc
# Procedure, shortened: as §1
# [13] = target: Neu5Ac(a2-6)Gal(b1-4)GlcNAc(b1-3)[Neu5Ac(a2-6)Gal(b1-4)GlcNAc(b1-6)]GalNAc
# Procedure, shortened: as §1
# [14] = target: Neu5Ac(a2-6)GalNAc(b1-4)GlcNAc6S
# Procedure, shortened: as §1
# [15] = target: Neu5Ac(a2-6)GlcNAc(b1-4)GlcNAc(b1-4)GlcNAc
# Procedure, shortened: as §1
# [16] = target: Neu5Ac(a2-8)Neu5Ac(a2-3)Gal(b1-4)Glc
# Procedure, shortened: as §1
# [17] = target: Neu5Ac(a2-8)Neu5Ac(a2-3)Gal(b1-4)GlcNAc
# Procedure, shortened: as §1
# [18] = target: Neu5Ac(a2-8)Neu5Ac(a2-8)Neu5Ac(a2-3)Gal(b1-4)Glc
# Procedure, shortened: as §1
# [19] = target: Neu5Gc(a2-3)Gal(b1-4)GlcNAc
# Procedure, shortened: as §1
binder,measurement,setting,value
B1,glycan array binding signal (z-score),Gal(b1-4)GlcNAc6P,5.14
same,glycan array binding signal (z-score),Gal3S(b1-3)GalNAc,-0.183
same,glycan array binding signal (z-score),Gal6S(b1-4)Glc,0.138
same,glycan array binding signal (z-score),[1],1.55
same,glycan array binding signal (z-score),Glc(b1-6)Glc,-0.614
same,glycan array binding signal (z-score),[2],2.25
same,glycan array binding signal (z-score),GlcNAc(b1-3)Man,-0.558
same,glycan array binding signal (z-score),Kdn(a2-3)Gal(b1-4)Glc,-0.762
same,glycan array binding signal (z-score),Kdn(a2-3)Gal(b1-4)GlcNAc,-0.585
same,glycan array binding signal (z-score),[3],-0.461
same,glycan array binding signal (z-score),Man(a1-3)[Man(a1-6)]Man,-0.635
same,glycan array binding signal (z-score),[4],4.19
same,glycan array binding signal (z-score),MurNAc(b1-4)GlcNAc,0.406
same,glycan array binding signal (z-score),Neu5Ac(a2-3)Gal,-0.529
same,glycan array binding signal (z-score),[5],-0.601
same,glycan array binding signal (z-score),[6],-0.065
same,glycan array binding signal (z-score),[7],-0.66
same,glycan array binding signal (z-score),[8],6.81
same,glycan array binding signal (z-score),[9],-0.322
same,glycan array binding signal (z-score),[10],-0.34
same,glycan array binding signal (z-score),[11],-0.503
same,glycan array binding signal (z-score),[12],3.34
same,glycan array binding signal (z-score),[13],-0.588
same,glycan array binding signal (z-score),[14],-0.452
same,glycan array binding signal (z-score),[15],2.61
same,glycan array binding signal (z-score),[16],-0.501
same,glycan array binding signal (z-score),[17],-0.647
same,glycan array binding signal (z-score),[18],-0.579
same,glycan array binding signal (z-score),[19],-0.402
